“And” between values parts separate entries of the source, which are not always exact repeats. Equal entries are not always repeated. Inconclusive results are not listed. Where a structure was tested more than once in an assay, its records may differ in their call. The source made the active and inactive calls. Unless noted, the rule behind the calls is not given here.
Legend:
[1] = qHTS Assay for Identifying Gametocytocidal Compounds (AID 743244; active = well fitted curve in the direction sought with a large enough effect; an effect the other way counts as inactive or inconclusive; note: potency is the fitted concentration of half-maximal effect;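 for max response: % is set by controls: 0 for no effect and ±100 for the full control effect; actives lower the fluorescent signal which means gametocytes are killed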); conditions: P. falciparum 3D7 stage III-V gametocytes, alamarBlue, 72 h; max response: stronger effect = lower value
How it was run: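 P. falciparum 3D7 stage III–V gametocytes (20,000 cells/well) were exposed to compounds for 72 h at 37 °C, 5% CO2. AlamarBlue was then added for 24 h; decreased resorufin fluorescence (Ex 525/Em 598 nm) indicated loss of viability.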

[2] = qHTS profiling for inhibitors of Plasmodium falciparum (3D7) proliferation (AID 743322);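 note: infected erythrocytes exposed to compound for 72 h before lysis; 100% = DMSO vehicle wells and 0% = 0.29 µM artemisinin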; conditions: P. falciparum 3D7 proliferation; at 28.7 µM (top of the series) unless noted
How it was run: (§1)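 Parasite DNA was quantified by SYBR Green I fluorescence (ex 485, em 535 nm) after overnight lysis in saponin/Triton buffer at room temperature. Cultures at 0.3% parasitemia and 2.5% hematocrit were first exposed to compound for 72 h at 37 C; signals were normalised to artemisinin (0.29 uM) and vehicle wells.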

[3] = qHTS profiling for inhibitors of Plasmodium falciparum (DD2) proliferation (AID 743323); conditions: lower = more inhibition; at 28.7 µM (top of the series) unless noted
How it was run: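 SYBR Green fluorescence (ex 485, em 535 nm) of lysed cultures gives parasite DNA content; wells normalized to artemisinin (0.29 uM) and DMSO controls. Infected red cells: 0.3% parasitemia, 2.5% hematocrit, 72 h, 37 C.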

[4] = qHTS profiling of the MIPE4 collection as inhibitors of Plasmodium falciparum (3D7) proliferation (AID 743344);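 note: scaled between DMSO vehicle wells and 0.29 µM artemisinin as full inhibition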; conditions: P. falciparum 3D7 in erythrocytes, SYBR Green DNA fluorescence, 72 h; at 28.5 µM (top of the series) unless noted
How it was run: as §1

[5] = qHTS profiling of the MIPE4 collection as inhibitors of Plasmodium falciparum (DD2) proliferation (AID 743345); conditions: P. falciparum Dd2 in erythrocytes, SYBR Green DNA, 72 h; at 28.5 µM (top of the series) unless noted
How it was run: as §1

[6] = qHTS profiling of the MIPE4 collection as inhibitors of Plasmodium falciparum (DD2) proliferation (Rep 2) (AID 743346); conditions: P. falciparum Dd2 in erythrocytes, SYBR Green DNA, 72 h; at 28.5 µM (top of the series) unless noted
How it was run: as §1

[7] = qHTS profiling of the MIPE4 collection as inhibitors of Plasmodium falciparum (HB3) proliferation (AID 743347);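 note: plate controls were DMSO vehicle wells for no effect and artemisinin wells for full effect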; conditions: P. falciparum HB3 in erythrocytes, SYBR Green DNA, 72 h; at 28.5 µM (top of the series) unless noted
How it was run: as §1

[8] = High-throughput drug toxicity screening in the BPDCN cell line Gen2.2 (AID 1224824); conditions: Gen2.2 BPDCN cells; at 45.8 µM (top of the series) unless noted;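 note: cells exposed to compounds for 48 h before reading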
How it was run: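 Gen2.2 cells (500/well) in phenol red-free RPMI with 10% FBS were exposed to compounds for 48 h at 37 °C, 5% CO2. Viability was read by CellTiter-Glo luminescence and normalized to DMSO (100%) and 9.2 uM bortezomib (0%).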

[9] = qHTS assay for measurement of the activity of small molecule inhibitors on Zika virus induced Caspase-3 activity in human iPSC derived neural progenitor cells (hNPCs) (AID 1224857; active = well fitted curve in the direction sought with a large enough effect; an effect the other way counts as inactive or inconclusive; note: nearly all actives have a fitted effect of over 65% in size; note: potency is the fitted concentration of half-maximal effect)
How it was run: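 hNPCs seeded 350 cells/well, cultured 16–20 h; compounds added 1 h before ZIKV (2 FFU/cell), 37 C 6 h. Caspase-Glo 3/7 luminescence after 30 min RT; % inhibition from induction scaled to uninfected (0%) and infected (100%) wells.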

[10] = qHTS assay for measurement of the activity of small molecule inhibitors on Zika virus induced Caspase-3 activity in human astrocytoma cells (AID 1224859; active = well fitted curve in the direction sought with a large enough effect; an effect the other way counts as inactive or inconclusive;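 note: plate controls were ZIKV-infected untreated cells for no effect and uninfected cells for full effect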)
How it was run: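 Luminescence read-out (Caspase-Glo 3/7, 30 min RT) of caspase activity in SNB-19 cells infected 6 h with ZIKV, 2 FFU/cell, after 1 h compound pretreatment; % inhibition from induction normalised to uninfected (0%) and infected (100%) wells.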

[11] = qHTS Screen of the MIPE 4.0 Collection Against Ewings Sarcoma (RDES) (AID 1259252; active = well fitted curve in the direction sought with a large enough effect; an effect the other way counts as inactive or inconclusive; note: nearly all actives have a fitted effect of over 35% in size; note: potency is the fitted concentration of half-maximal effect)
How it was run: (§2)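 Viability screen: 48 h incubation at 37C, 95% humidity, 5% CO2 with serially titrated compound, followed by CellTiter-Glo readout.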

[12] = qHTS Screen of the MIPE 4.0 Collection Against Ewings Sarcoma (TC71) (AID 1259253; active = well fitted curve in the direction sought with a large enough effect; an effect the other way counts as inactive or inconclusive; note: nearly all actives have a fitted effect of over 40% in size; note: potency is the fitted concentration of half-maximal effect)
How it was run: as §2

[13] = qHTS Screen of the MIPE 4.0 Collection Against Ewings Sarcoma (EW8) (AID 1259255; active = well fitted curve in the direction sought with a large enough effect; an effect the other way counts as inactive or inconclusive; note: nearly all actives have a fitted effect of over 35% in size; note: potency is the fitted concentration of half-maximal effect;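 for viability: 100% = DMSO-treated cells and 0% = medium-only wells without cells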)
How it was run: as §2

[14] = qHTS profiling for inhibitors of Plasmodium falciparum (HB3) proliferation (AID 743324; active = well fitted curve in the direction sought with a large enough effect; an effect the other way counts as inactive or inconclusive;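 note: 100% = DMSO vehicle wells and 0% = artemisinin-treated control wells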); conditions: Plasmodium falciparum HB3 blood-stage proliferation; at 28.7 µM (top of the series) unless noted
How it was run: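 SYBR Green fluorescence (485 ex/535 em) of lysed cultures, incubated overnight at room temperature in the dark, quantifies parasite DNA. Infected erythrocytes at 0.3% parasitemia and 2.5% hematocrit were exposed 72 h; values normalized to DMSO and 0.29 uM artemisinin controls.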

[15] = molecular target: Hexokinase-4 (Homo sapiens) + Glucokinase regulatory protein (Homo sapiens) (UniProt P35557+Q14397); experiment: qHTS assay for inhibitors of recombinant human GCK-GKRP interaction: HTRF assay (AID 743207; active = well fitted curve in the direction sought with a large enough effect; an effect the other way counts as inactive or inconclusive;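 note: 0% = DMSO with GCK present and -100% = DMSO wells lacking GCK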)
Hexokinase-4 (Homo sapiens) + Glucokinase regulatory protein (Homo sapiens), sequence (P35557 whole entry, looked up): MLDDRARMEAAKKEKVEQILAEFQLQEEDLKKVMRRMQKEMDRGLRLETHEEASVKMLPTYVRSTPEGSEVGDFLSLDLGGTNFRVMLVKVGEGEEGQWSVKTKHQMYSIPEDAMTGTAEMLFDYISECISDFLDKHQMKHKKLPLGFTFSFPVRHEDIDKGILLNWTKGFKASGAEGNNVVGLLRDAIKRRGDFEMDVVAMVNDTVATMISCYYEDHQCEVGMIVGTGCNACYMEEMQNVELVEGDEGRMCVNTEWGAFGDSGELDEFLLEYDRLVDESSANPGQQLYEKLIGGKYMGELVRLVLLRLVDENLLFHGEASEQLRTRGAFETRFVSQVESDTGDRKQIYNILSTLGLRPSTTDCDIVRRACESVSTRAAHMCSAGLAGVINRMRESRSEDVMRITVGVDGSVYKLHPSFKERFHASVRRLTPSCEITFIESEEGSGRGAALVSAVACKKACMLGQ
Hexokinase-4 (Homo sapiens) + Glucokinase regulatory protein (Homo sapiens), sequence (Q14397 whole entry, looked up): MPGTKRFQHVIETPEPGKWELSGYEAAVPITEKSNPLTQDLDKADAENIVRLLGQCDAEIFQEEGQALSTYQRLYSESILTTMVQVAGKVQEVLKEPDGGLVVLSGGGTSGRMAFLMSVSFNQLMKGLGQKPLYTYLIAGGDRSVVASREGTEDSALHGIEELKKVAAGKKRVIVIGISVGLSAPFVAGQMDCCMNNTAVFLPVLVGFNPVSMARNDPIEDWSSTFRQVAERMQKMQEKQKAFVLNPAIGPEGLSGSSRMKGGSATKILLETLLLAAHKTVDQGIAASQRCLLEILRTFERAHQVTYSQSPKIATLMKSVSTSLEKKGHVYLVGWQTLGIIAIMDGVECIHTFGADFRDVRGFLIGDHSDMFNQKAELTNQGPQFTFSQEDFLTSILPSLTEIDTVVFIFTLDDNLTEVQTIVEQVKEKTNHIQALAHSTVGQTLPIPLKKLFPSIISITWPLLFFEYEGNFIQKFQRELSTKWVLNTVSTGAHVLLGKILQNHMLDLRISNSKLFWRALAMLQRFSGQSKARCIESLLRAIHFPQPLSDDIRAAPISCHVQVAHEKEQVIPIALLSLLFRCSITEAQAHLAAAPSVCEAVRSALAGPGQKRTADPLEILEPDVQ
How it was run: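 GST-GCK and FLAG-GKRP (5 nM each) were combined with 2 uM S6P in pH 7.1 Hepes/MgCl2/KCl/DTT buffer, then compound and anti-FLAG XL665/anti-GST K antibodies were added. After 60 min at room temperature, HTRF 665/615 nm emission was read.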

SMILES | max response [1] | remaining parasite growth % (stronger effect = lower value) [2] | activity, percent of control [3] | parasite growth, % of DMSO control [4] | parasite growth remaining, % of DMSO control (lower = more inhibition) [5] | parasite growth, % of control (lower = inhibition) [6] [%] | growth, % of control [7] | cell viability, % of control (lower = more cytotoxic) [8] | Potency [9] | Potency [10] | Potency [11] | Potency [12] | Potency [13] | remaining proliferation (% of control), lower = more inhibition [14] | outcome [15] | Potency [1]
COc1cccc2cc(-c3nc(C4CCC(C(=O)O)CC4)n4ncnc(N)c34)[nH]c12 (stereo not drawn) | -10.8% (inactive) | 64.8% | 53.2% | 13.9% | 16.6% | 28.6 | 9.36% | 5.49% | inactive | inactive | 0.833 µM (active) | 0.662 µM (active) | 0.526 µM (active) | – | – | –
CNCc1ccc(-c2[nH]c3cc(F)cc4c3c2CCNC4=O)cc1 | – | 28.7% | 77.5% | 47.4% | 85% | 51.1 | 18.7% | 80.5% | inactive | – | – | – | – | 54% | – | –
CCC(C)n1ncn(-c2ccc(N3CCN(c4ccc(OC[C@H]5CO[C@](Cn6cncn6)(c6ccc(Cl)cc6Cl)O5)cc4)CC3)cc2)c1=O (stereo partly drawn) | 3.11% (inactive) | 3.74% | 7.7% | 5.41% | 8.47% | 37.4 | 4.47% | 92.6% | inactive | – | – | inactive | inactive | 2.67% | – | –
CC(C)(C)OC(=O)CN(Cc1ccc(Cl)cc1)Cc1ccc([N+](=O)[O-])s1 | – | 2.82% | 3.12% | 99.5% | 19.7% | – | 51.3% | 18.4% | 10.5 µM (active) | inactive | inactive | 2.35 µM (active) | – | -1.32% | – | –
Cc1cc(C=c2sc3nc4ccccc4n3c2=O)c(C)n1-c1ccccc1 | 11.9% (inactive) | 37.9% | 101% | 84.9% | 93.2% | 73 | 424% | 74.1% | – | – | inactive | – | inactive | 116% | – | –
COc1ccc(C2=N[C@H](c3ccc(Cl)cc3)[C@H](c3ccc(Cl)cc3)N2C(=O)N2CCNC(=O)C2)c(OC(C)C)c1 | 18.2% (inactive) | 52.3% | 50.5% | 17.5% | 54.6% | 11.8 | 12.4% | 4.67% | inactive | inactive | 18.7 µM (active) | 16.6 µM (active) | 5.26 µM (active) | 23.2% | – | –
Cc1oncc1C(=O)Nc1ccc(C(F)(F)F)cc1 | 50.5% (inactive) and -6.39% (inactive) and -7.89% (inactive) | 104% and 91.9% | 94.9% and 88.9% | 13.7% | 102% | 61.2 | 10.6% | 32.8% | inactive and 2.64 µM (active) | – | 8.33 µM (active) | 18.7 µM (active) | 20.9 µM (active) | 95% and 87.2% | inactive | –
CC(C)c1onc(-c2c(Cl)cccc2Cl)c1COc1ccc(/C=C/c2cccc(C(=O)O)c2)c(Cl)c1 | – | 28.5% | 74.9% | – | – | – | – | – | – | – | – | – | – | 71.7% | – | –
CCCS(=O)(=O)Nc1ccc(F)c(C(=O)c2c[nH]c3ncc(-c4ccc(Cl)cc4)cc23)c1F | 14.6% (inactive) | 17.1% | 22.9% | 17.9% | 24% | 52.1 | 15.2% | 453% | inactive | inactive | 13.2 µM (active) | 14.8 µM (active) | – | 22.8% | – | –
CCOc1ccn(-c2ccc(F)cc2)c(=O)c1C(=O)Nc1ccc(Oc2ccnc(N)c2Cl)c(F)c1 | – | 83.7% | 56.6% | 41.2% | 80.4% | 36 | 73% | 145% | inactive | inactive | 23.5 µM (active) | – | – | 36.7% | – | –
CC(C=CC1=C(C)CCCC1(C)C)=CC=CC(C)=CC(=O)O | – | – | – | 76.8% and 52.8% | 85.9% and 87.9% | – | 106% and 85.5% | 49.1% and 83.4% | inactive | inactive | 23.5 µM (active) | – | 20.9 µM (active) and 9.35 µM (active) | – | – | –
CN([C@@H](Cc1ccc(OS(=O)(=O)c2cccc3cnccc23)cc1)C(=O)N1CCN(c2ccccc2)CC1)S(=O)(=O)c1cccc2cnccc12 | – | 0.0531% and -0.942% | 0.806% and 0.455% | 5.27% | 6.98% | 12.9 | 4.99% | – | – | – | – | – | – | -0.274% and -0.52% | – | 18.7 µM (active)
O=C(Nc1ccc(F)c(C(F)(F)F)c1)Nc1nnc(-c2ccncc2)s1 | 6.18% (inactive) | 94.5% | 90% | 19.3% | 14.4% | – | 4.4% | 131% | inactive | – | – | – | – | 67.6% | – | –
CCCS(=O)(=O)Nc1ccc(F)c(C(=O)c2c[nH]c3ncc(Cl)cc23)c1F | – | 90.9% | 83.1% | 51.6% | 77.2% | 80.8 | 71.8% | 113% | inactive | inactive | 14.8 µM (active) | 18.7 µM (active) | – | 55.7% | – | –
CCOC(=O)C1=C[C@@]2(CC)CCCN3CCc4c(n1c1ccccc41)[C@H]32 | -2.64% (inactive) | 66.2% [at 18.4 µM] | 56.5% [at 18.4 µM] | – | – | – | – | – | – | – | – | – | – | 25.8% [at 18.4 µM] | – | –
C1COC(NC(C2CC2)C2CC2)=N1 | 8.63% (inactive) and 12.8% (inactive) | – | – | 72.7% | 88.7% | 67.2 | 82.6% | 33.1% | inactive | – | inactive | inactive | inactive | – | inactive | –
